Each structure is given as a SMILES string. Several values for one entry are separate records, joined by “and”; a condition that tells them apart may be missing. Equal entries are not always repeated. Compounds without any hit were thinned out: in the full panel of roughly 79,000, 15% have a hit. Some structures have more than one record in an assay (separate samples or runs), and their calls can disagree. Activity calls are given as the source filed them. Rule as the data show it: active = growth inhibition above about 70%; inactive = the rest.

The first assay can be described thus: NCI Yeast Anticancer Drug Screen. Data for the mec2-1 strain (AID 157). The following applies: S. cerevisiae mec2-1 strain, at 50.0 µM (retest, dose inferred, filed as 5.0), stronger effect = higher value. The method in brief:
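Growth inhibition is read against vehicle-treated controls after compound exposure of the mec2-1 yeast strain, which is defective in DNA damage repair or cell cycle control.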
With `Cc1cc(C)c(O)c(C)c1.[Hg]`, the growth inhibition is 99% (active).
Take `CC(O)C(=O)O.CC(O)C(=O)O.[Ni]` (stereo not drawn): the growth inhibition is 3% (inactive).
The same measure, in the same setting: with `CC(=O)OC1C(=O)OCC23CCC4(C)OC4C2OC2CC(OC(=O)/C=C/C=C/C(=O)OCCC1C)C3(C)C21CO1` (stereo not drawn) the figure was 100% (active); with `CN1C(=O)CC[C@@]2(C)C1=CC[C@H]1[C@@H]3CC[C@H](O)[C@@]3(C)CC[C@@H]12`, 43% (inactive).
`CC[C@H](C)c1occ2c(O)c(C(=O)O)c(=O)cc-2c1C`: the growth inhibition is 99% (active).
Same read-out and setting: with `O=[N+]([O-])[O][Tl]([c]1ccccc1)[c]1ccccc1` the figure was 54% (inactive); with `CCCC[CH2][Sn]([CH2]CCCC)[CH2]CCCC.CCCC[CH2][Sn]([CH2]CCCC)[CH2]CCCC`, 100% (active).
For `Nc1cc(Cl)ccc1C(=O)c1ccccc1Cl`, the growth inhibition was 99% (active).
On the same count and under the same terms, as for `CC(Br)CN1CCOCC1` (stereo not drawn), the figure is 98% (active); as for `C(CCC[Te][Te]CCCCCCOC1CCCCO1)CCOC1CCCCO1` (stereo not drawn), 17% (inactive); as for `CN1CN(c2ccccc2)C2(CCN(C3Nc4ccccc4O3)CC2)C1=O` (stereo not drawn), 26% (inactive).
The same measure, in the same setting: as for `[CH3][Sn]([CH3])([Cl])[c]1cc[c]([Sn]([CH3])([CH3])[Cl])cc1`, the figure is 50% (inactive).
On the same count and under the same terms, with `O=[C-]CCCCCC[C-]=O.[C-]#[O+].[C-]#[O+].[C-]#[O+].[C-]#[O+].[Fe+6].[Fe+6].[c-]1[c-][c-][cH-][c-]1.[c-]1[c-][c-][cH-][c-]1` the figure was 97% (active); with `CCOC(=O)NC(=S)[S][Sb]([S]C(=S)NC(=O)OCC)[S]c1nc2ccc(N=Nc3ccc(NS(=O)(=O)c4ccc(NC(=O)C(N5CC5)(N5CC5)N5CC5)cc4)cc3)cc2s1`, 99% (active); with `CCC[N+](CCC)(CCC)CCC.N#CN=C([SH2+])[SH2+].N#CN=C([SH2+])[SH2+].[Pt+2]`, 2% (inactive).
Regarding `CCCCCCCC/C=C\CCCCCCCCN1CC(C(=O)[O][Pb]([CH2]C)([CH2]C)[CH2]C)CC1=O` (stereo not drawn), the growth inhibition is 80% (active).
Still for that read-out and setting: as for `O=c1[nH]cc(Cn2cnc3ncccc3c2=O)c(=O)[nH]1`, the figure is -5% (inactive).
On to `CC(C)(C)C1=CC(=C/C=C/c2cc(C(C)(C)C)[o+]c(C(C)(C)C)c2)C=C(C(C)(C)C)O1`, for which the growth inhibition is 96% (active).
The same measure, in the same setting: as for `S=C(S)N1CCCCC1`, the figure is 60% (inactive) and 6% (inactive).
Still for that read-out and setting: as for `CN[C@H]1C[C@@H]2O[C@@](C)([C@H]1OC)n1c3ccccc3c3c4c(c5c6ccccc6n2c5c31)C(=O)NC4`, the figure is 99% (active); as for `CC(C)(C)OOC(=O)c1ccccc1`, 99% (active).
Consider `ClCCN(CCCl)CCN1c2ccccc2Sc2ccc3ccccc3c21`, for which the growth inhibition is 53% (inactive).
On to `CCOC(=O)c1ccccc1N`, for which the growth inhibition is 1% (inactive).
Consider `Cn1cnc(C(=N)[Se])c1N`, for which the growth inhibition is 91% (active).
The same measure, in the same setting: as for `Cc1ccc(NP(=O)(Oc2ccccc2)N(CCCl)CCCl)cc1` (stereo not drawn), the figure is 10% (inactive); as for `CCOC(=O)C1=C(C)NC(=O)NC1c1ccc(N(CCCl)CCCl)cc1Cl` (stereo not drawn), 59% (inactive).
As to `ClC(C[n+]1ccccc1)c1ccccc1` (stereo not drawn), the growth inhibition was 16% (inactive).
Consider `CCCCCCCC1(c2ccc(N)cc2)CCC(=O)NC1=O` (stereo not drawn), for which the growth inhibition is 61% (inactive).
Turning to `COC(=O)C(CCCN=C(N)N[N+](=O)[O-])NC(=O)c1ccc2c(c1O)C(=O)c1ccccc1C2=O` (stereo not drawn), the growth inhibition is 11% (inactive).
For `Cc1cc(N(CCCl)CCCl)ccc1CN1CCCN(Cc2ccc(N(CCCl)CCCl)cc2C)C1c1ccc(N(CCCl)CCCl)cc1C`, the growth inhibition was 99% (active).
The same measure, in the same setting: as for `c1ccc([CH2][Pb]([c]2ccccc2)([c]2ccccc2)[c]2ccccc2)cc1`, the figure is 99% (active).
As for `C[CH2][Sn][CH2]C.c1cc[c]([Ge]([c]2ccccc2)[c]2ccccc2)cc1.c1cc[c]([Sn]([c]2ccccc2)[c]2ccccc2)cc1`, the growth inhibition is 98% (active).
Consider `CCC1(C2=CCCCC2)C(=O)NC(=S)NC1=O`, for which the growth inhibition was 76% (active).
Still for that read-out and setting: as for `N#CC(=C=N)N=C(F)C(C#N)=C(C#N)C#N`, the figure is 88% (active); as for `N#C[SH2+].N#C[SH2+].N#C[SH2+].N#C[SH2+].[Cu+2].c1ccc(C[P+](c2ccccc2)(c2ccccc2)c2ccccc2)cc1`, 95% (active); as for `CC#N.FC(F)(F)C#CC(F)(F)F.FC(F)(F)C#CC(F)(F)F.FC(F)(F)C#CC(F)(F)F.[W]`, 99% (active).
The same measure, in the same setting: as for `CC(C)c1cccc(C(C)C)c1NC(=O)C(=O)CC(=O)CC(c1ccccc1)c1c(O)c2ccccc2oc1=O` (stereo not drawn), the figure is -12% (inactive); as for `CCN(CCCl)c1ccc(/C=C/C2=[N+](C)c3ccccc3C2(C)C)c(C)c1`, 99% (active).
Same read-out and setting: with `Cc1cc(C)[n+](CCOc2ccc(/C(=C(/Cl)c3ccccc3)c3ccccc3)cc2)c(C)c1` the figure was 83% (active).

Still in this assay, the particulars now being: S. cerevisiae mec2-1 strain, at 50.0 µM, stronger effect = higher value.
As for `Cc1cc(C)c(O)c(C)c1.[Hg]`, the growth inhibition is 99.5% (active).
As for `CC(O)C(=O)O.CC(O)C(=O)O.[Ni]` (stereo not drawn), the growth inhibition was 19.1% (inactive).
Take `CC(=O)OC1C(=O)OCC23CCC4(C)OC4C2OC2CC(OC(=O)/C=C/C=C/C(=O)OCCC1C)C3(C)C21CO1` (stereo not drawn): the growth inhibition was 93.8% (active).
The same measure, in the same setting: as for `CN1C(=O)CC[C@@]2(C)C1=CC[C@H]1[C@@H]3CC[C@H](O)[C@@]3(C)CC[C@@H]12`, the figure is 14.9% (inactive); as for `CC[C@H](C)c1occ2c(O)c(C(=O)O)c(=O)cc-2c1C`, -2.7% (inactive); as for `O=[N+]([O-])[O][Tl]([c]1ccccc1)[c]1ccccc1`, 21.4% (inactive).
Still for that read-out and setting: as for `CCCC[CH2][Sn]([CH2]CCCC)[CH2]CCCC.CCCC[CH2][Sn]([CH2]CCCC)[CH2]CCCC`, the figure is 99.5% (active); as for `Nc1cc(Cl)ccc1C(=O)c1ccccc1Cl`, 99% (active).
For `CC(Br)CN1CCOCC1` (stereo not drawn), the growth inhibition was 96.8% (active).
The same measure, in the same setting: with `C(CCC[Te][Te]CCCCCCOC1CCCCO1)CCOC1CCCCO1` (stereo not drawn) the figure was 48.5% (inactive); with `CN1CN(c2ccccc2)C2(CCN(C3Nc4ccccc4O3)CC2)C1=O` (stereo not drawn), 44.5% (inactive).
Regarding `[CH3][Sn]([CH3])([Cl])[c]1cc[c]([Sn]([CH3])([CH3])[Cl])cc1`, the growth inhibition is 72.5% (active).
Same read-out and setting: with `O=[C-]CCCCCC[C-]=O.[C-]#[O+].[C-]#[O+].[C-]#[O+].[C-]#[O+].[Fe+6].[Fe+6].[c-]1[c-][c-][cH-][c-]1.[c-]1[c-][c-][cH-][c-]1` the figure was 98.5% (active).
On to `CCOC(=O)NC(=S)[S][Sb]([S]C(=S)NC(=O)OCC)[S]c1nc2ccc(N=Nc3ccc(NS(=O)(=O)c4ccc(NC(=O)C(N5CC5)(N5CC5)N5CC5)cc4)cc3)cc2s1`, for which the growth inhibition is 99.6% (active).
For `CCC[N+](CCC)(CCC)CCC.N#CN=C([SH2+])[SH2+].N#CN=C([SH2+])[SH2+].[Pt+2]`, the growth inhibition is 44% (inactive).
Still for that read-out and setting: as for `CCCCCCCC/C=C\CCCCCCCCN1CC(C(=O)[O][Pb]([CH2]C)([CH2]C)[CH2]C)CC1=O` (stereo not drawn), the figure is 28.8% (inactive); as for `O=c1[nH]cc(Cn2cnc3ncccc3c2=O)c(=O)[nH]1`, 7.55% (inactive); as for `CC(C)(C)C1=CC(=C/C=C/c2cc(C(C)(C)C)[o+]c(C(C)(C)C)c2)C=C(C(C)(C)C)O1`, 95.6% (active).
On to `S=C(S)N1CCCCC1`, for which the growth inhibition is 45.7% (inactive) and 90.3% (active) and 31.6% (inactive).
Same read-out and setting: as for `CN[C@H]1C[C@@H]2O[C@@](C)([C@H]1OC)n1c3ccccc3c3c4c(c5c6ccccc6n2c5c31)C(=O)NC4`, the figure is 92.9% (active); as for `CC(C)(C)OOC(=O)c1ccccc1`, 18.4% (inactive); as for `ClCCN(CCCl)CCN1c2ccccc2Sc2ccc3ccccc3c21`, 40% (inactive).
As for `CCOC(=O)c1ccccc1N`, the growth inhibition was 1.2% (inactive).
In the case of `Cn1cnc(C(=N)[Se])c1N`, the growth inhibition was 71% (active).
As to `Cc1ccc(NP(=O)(Oc2ccccc2)N(CCCl)CCCl)cc1` (stereo not drawn), the growth inhibition is 23.9% (inactive).
On to `CCOC(=O)C1=C(C)NC(=O)NC1c1ccc(N(CCCl)CCCl)cc1Cl` (stereo not drawn), for which the growth inhibition was 44.1% (inactive).
Regarding `ClC(C[n+]1ccccc1)c1ccccc1` (stereo not drawn), the growth inhibition was 34.2% (inactive) and -1.25% (inactive).
Still for that read-out and setting: with `CCCCCCCC1(c2ccc(N)cc2)CCC(=O)NC1=O` (stereo not drawn) the figure was 27.9% (inactive); with `COC(=O)C(CCCN=C(N)N[N+](=O)[O-])NC(=O)c1ccc2c(c1O)C(=O)c1ccccc1C2=O` (stereo not drawn), 28.7% (inactive).
`Cc1cc(N(CCCl)CCCl)ccc1CN1CCCN(Cc2ccc(N(CCCl)CCCl)cc2C)C1c1ccc(N(CCCl)CCCl)cc1C`: the growth inhibition is 98% (active).
For `c1ccc([CH2][Pb]([c]2ccccc2)([c]2ccccc2)[c]2ccccc2)cc1`, the growth inhibition is 99.2% (active).
As for `C[CH2][Sn][CH2]C.c1cc[c]([Ge]([c]2ccccc2)[c]2ccccc2)cc1.c1cc[c]([Sn]([c]2ccccc2)[c]2ccccc2)cc1`, the growth inhibition was 99.5% (active).
Take `CCC1(C2=CCCCC2)C(=O)NC(=S)NC1=O`: the growth inhibition was -3.9% (inactive) and 5.6% (inactive).
Same read-out and setting: with `N#CC(=C=N)N=C(F)C(C#N)=C(C#N)C#N` the figure was 82.6% (active).
On the same count and under the same terms, with `N#C[SH2+].N#C[SH2+].N#C[SH2+].N#C[SH2+].[Cu+2].c1ccc(C[P+](c2ccccc2)(c2ccccc2)c2ccccc2)cc1` the figure was 97.8% (active); with `CC#N.FC(F)(F)C#CC(F)(F)F.FC(F)(F)C#CC(F)(F)F.FC(F)(F)C#CC(F)(F)F.[W]`, 99.5% (active); with `CC(C)c1cccc(C(C)C)c1NC(=O)C(=O)CC(=O)CC(c1ccccc1)c1c(O)c2ccccc2oc1=O` (stereo not drawn), 43% (inactive).
As for `CCN(CCCl)c1ccc(/C=C/C2=[N+](C)c3ccccc3C2(C)C)c(C)c1`, the growth inhibition is 98.2% (active).
The same measure, in the same setting: with `Cc1cc(C)[n+](CCOc2ccc(/C(=C(/Cl)c3ccccc3)c3ccccc3)cc2)c(C)c1` the figure was 91.9% (active).
